CBX7 inh: inhibitors of human CBX7 binding to H3K27me3 peptide. AlphaScreen His6-CBX7 / biotin-H3K27me3 peptide binding; hits give low values. normalised signal (fraction of DMSO) (concentration not given with the values). 66,000 tested, 1.1% active. AID 1224903; in the data active means normalised signal below about 0.5
Target sequence (O95931 whole entry, looked up): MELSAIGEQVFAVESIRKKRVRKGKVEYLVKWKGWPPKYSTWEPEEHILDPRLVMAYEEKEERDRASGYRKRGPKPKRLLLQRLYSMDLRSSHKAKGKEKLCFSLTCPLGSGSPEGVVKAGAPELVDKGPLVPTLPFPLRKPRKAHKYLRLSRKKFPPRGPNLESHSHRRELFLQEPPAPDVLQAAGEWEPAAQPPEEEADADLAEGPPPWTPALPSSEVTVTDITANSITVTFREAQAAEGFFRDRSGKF
* = called active by the depositor. The full list was thinned out, with hits kept by preference.

Screening O=[N+]([O-])c1ccc(-c2nc(-c3ccccc3)c(-c3ccc(F)cc3)[nH]2)cc1 returned CBX7 inh 0.662.
Cc1ccccc1C(=O)Nc1sc2c(c1C(=O)N1CCCC1)CCCC2 was read as CBX7 inh 1.2.
COc1cccc(-n2ccnc2SCC(=O)Nc2ccccc2F)c1 was read as CBX7 inh 0.535.
CC(C)(C)c1ccc2c(c1)N(CC(=O)NCc1cccs1)C(=O)CO2 was read as CBX7 inh 0.189*.
Screening CCCOc1cccc(-c2cc(C(=O)O)c3ccccc3n2)c1 returned CBX7 inh 1.11.
`O=C(NCCCc1ccccc1)c1ccc2nc(N3CCOCC3)sc2c1` gave CBX7 inh 0.999.
Screening COc1ccc(-c2nnc(NC(=O)c3ccc(S(=O)(=O)N(C)C4CCCCC4)cc3)o2)cc1 returned CBX7 inh 0.924.
For COc1ccc(CCNC(=O)C2c3ccccc3C(=O)N2CCc2ccccc2)cc1OC (stereo unspecified) the results were CBX7 inh 1.1.
Screening COc1ccccc1OC(C)C(=O)Nc1c(C(=O)c2ccccc2)oc2ccccc12 (stereo unspecified) returned CBX7 inh 1.18.
For COc1ccc(-c2nc(-c3ccc(Cl)cc3)sc2CC(=O)O)cc1 the results were CBX7 inh 1.05.
`COc1cccc(Nc2nc(-c3ccccc3F)nc3ccccc23)c1` gave CBX7 inh 0.331*.
For COc1ccc(C(O)Cn2c(=N)n(CCCN(C)C)c3ccccc32)cc1 (stereo unspecified) the results were CBX7 inh 0.947.
Screening c1csc(-c2nc3ccccn3c2Nc2ccc3c(c2)OCCO3)c1 returned CBX7 inh 0.773.
Screening CCN1CCN(c2oc(-c3ccccc3)nc2C#N)CC1 returned CBX7 inh 0.972.
For CCCN(CCC)S(=O)(=O)c1ccc(C(=O)Nc2nnc(COC)o2)cc1 the results were CBX7 inh 0.817.
Screening O=C1CC(NCc2ccccc2)C(=O)N1c1ccccc1 (stereo unspecified) returned CBX7 inh 1.07.
For COCCNC(=O)CCN1N=C(c2ccc(OC)cc2)CCC1=O the results were CBX7 inh 1.1.
For Cc1cccc(OCC(O)Cn2cnc3cc(C)c(C)cc32)c1 (stereo unspecified) the results were CBX7 inh 0.0446*.
For COc1ccc(-n2cnc3cc(NCc4ccc(OC)c(OC)c4)ccc32)cc1 the results were CBX7 inh 0.962.
`CCOc1ccccc1CNC(=O)CCCc1cn(C)c2ccccc12` gave CBX7 inh 0.381*.
`CN(C)c1ccc(C2NC(C(=O)O)Cc3c2[nH]c2ccccc32)cc1` (stereo unspecified) gave CBX7 inh 0.246*.
CCc1cc(-c2[nH]ncc2-c2ccc3c(c2)OCCO3)c(O)cc1OC was read as CBX7 inh 0.381*.
O=C(Nc1nnc(CCS(=O)(=O)c2ccc(Cl)cc2)s1)c1ccc(Br)cc1 was read as CBX7 inh 1.11.
Screening COc1ccc(-n2ncc3c(NCc4ccccc4OC)ncnc32)cc1 returned CBX7 inh 0.9.
For CCCCN(C)CCNC(=O)CN1C(=O)COc2ccc(C(C)(C)C)cc21 the results were CBX7 inh 1.03.
For COc1cccc(-n2ccnc2SCC(=O)Nc2ccc(OC)cc2OC)c1 the results were CBX7 inh 0.965.
CCOCCCNC(=O)c1cc(Sc2ccc(OCC)cc2)nc2ccccc12 was read as CBX7 inh 1.02.
`CC(C)c1ccccc1-n1nc(-c2ccc(Cl)cc2)cc1-c1ccc(Cl)cc1` gave CBX7 inh 0.972.
Screening O=C(c1c[nH]c2ccc(S(=O)(=O)N3CCCCC3c3cccnc3)cc2c1=O)N1CCCC1 (stereo unspecified) returned CBX7 inh 1.02.
`CCOc1ccc(-c2nc3c(C(=O)OC)c[nH]n3c2NC2CCCCC2)cc1OC` gave CBX7 inh 0.702.
Screening COc1ccc(-c2n[nH]c(C)c2-c2ccc3c(c2)OCCCO3)c(O)c1 returned CBX7 inh 0.447*.
For CCOc1ccccc1NC(=O)CCNS(=O)(=O)c1ccc2c(c1)CCC(=O)N2 the results were CBX7 inh 1.11.
`CCn1cnc2cc(NCc3ccc(OC)c(OC)c3)ccc21` gave CBX7 inh 0.951.
Screening CC(C)N1C(=O)N(c2ccc(F)cc2)C(=O)C1CC(=O)Nc1ccc(F)cc1 (stereo unspecified) returned CBX7 inh 0.998.
For COc1ccc(-c2nc(-c3ccccc3)c(-c3ccc(F)cc3)[nH]2)cc1OC the results were CBX7 inh 0.385*.
For CC(C)CN(CCCNC(=O)c1csc2c1CCCCC2)CC(C)C the results were CBX7 inh 1.07.
`CCn1cnc2cc(NCc3ccc(Cl)cc3)ccc21` gave CBX7 inh 0.888.
`COc1ccccc1C(=O)Nc1ccc(-c2csc(-c3ccccc3)n2)cc1` gave CBX7 inh 1.07.
Screening Cc1nc2ccc(C(=O)NCCCN(C)C)cc2nc1C returned CBX7 inh 0.978.
Cc1cccc(NC(=O)CSc2nnc(CNC(=O)COc3ccc(Cl)cc3)o2)c1 was read as CBX7 inh 1.04.
Screening COc1ccc(-c2noc(CCC(=O)Nc3cccc(C(F)(F)F)c3)n2)cc1 returned CBX7 inh 1.04.
Screening CCCCCC1CCC(c2ccc(-c3nc(-c4ccncc4)no3)cc2)CC1 (stereo unspecified) returned CBX7 inh 1.02.
COC(=O)c1c[nH]n2c(NC3CCCC3)c(-c3ccc(OC)cc3)nc12 was read as CBX7 inh 0.111*.
Screening CC1CCN(c2nc3ccc(C(=O)NCCCSC4CCCCC4)cc3s2)CC1 returned CBX7 inh 1.21.
CCc1ccc(S(=O)(=O)Nc2ccc(-c3cn4cccc(C)c4n3)cc2)cc1 was read as CBX7 inh 0.931.
NC(=O)CSc1nnc(-c2cccnc2)n1-c1ccccc1 was read as CBX7 inh 1.01.
For COCCNC(=O)c1ccc2c(c1)ncn2-c1ccc(OC)cc1 the results were CBX7 inh 0.971.
Screening C=CCc1cc(C)ccc1OCC(O)CN1CCOCC1 (stereo unspecified) returned CBX7 inh 0.815.
Screening COc1ccc(-n2c(/C=C/c3cccc(OC)c3OC)nc3ccccc3c2=O)cc1 returned CBX7 inh 0.987.
Screening Cc1ccc(NC(=O)Cn2cnc3c2c(=O)n(C)c(=O)n3C)cc1Cl returned CBX7 inh 0.997.
`Fc1cccc(Nc2nc3nonc3nc2Nc2cccc(F)c2)c1` gave CBX7 inh 1.04.
For O=C(C1CCN(c2nnc(-n3cccc3)s2)CC1)N1CCN(c2ccccc2)CC1 the results were CBX7 inh 1.06.
Screening Cc1ccccc1OCC(=O)NCCc1nc2ccccc2[nH]1 returned CBX7 inh 1.02.
`COc1ccc(Nc2ncc(C(=O)Nc3ccc(Br)cc3C)c3ccccc23)cc1` gave CBX7 inh 0.97.
For CCOc1ccc(C2C(N3C(=O)c4ccccc4C3=O)C(=O)N2c2ccc(Br)c(C)c2)cc1 (stereo unspecified) the results were CBX7 inh 0.927.
Screening Cc1cc(C)c2nc(Nc3nc(O)cc(=O)[nH]3)nc(C)c2c1 returned CBX7 inh 0.943.
Brc1ccc2nc(-c3ccccn3)c(Nc3ccc4c(c3)OCO4)n2c1 was read as CBX7 inh 0.659.
CN(c1ccccc1)S(=O)(=O)c1ccc(C(=O)Nc2nc(-c3ccccn3)cs2)cc1 was read as CBX7 inh 0.167*.
Screening c1ccn2c(Nc3ccc4c(c3)OCCO4)c(-c3ccc(N4CCOCC4)cc3)nc2c1 returned CBX7 inh 0.998.
COc1cccc(-c2cc(C(=O)N(C)Cc3ccccc3)no2)c1 was read as CBX7 inh 1.14.
COc1ccc(OC)c(NC(=O)c2c(NCc3ccncc3)sc3c2CCC(C)C3)c1 (stereo unspecified) was read as CBX7 inh 0.655.
